# Bioassay records from PubChem.
# Shown are actives, neighbours in structure and some others; about 13% of the full set was active somewhere.
# MARV entry inh: Marburg virus entry inhibition; Marburg virus pseudotyped entry inhibition, cell reporter; Potency, µM (highest dose often 37.8 µM), inactives show top-dose activity change, negative = inhibition, usual class: inhibitors; 300,000 tested, 1.8% active; calls by dose curve; tested in HEK293 cells; note: potency is the fitted concentration of half-maximal effect; % is set by controls: 0 for no effect and ±100 for the full control effect
# FMDV antiviral: antivirals against foot and mouth disease virus; AID 1159524; 410,000 tested, 1.2% active; Potency, µM (top dose mostly 57.9 µM), for the others: top-dose activity change, negative = inhibition, usual class: inhibitors; FMDV antiviral cell-based qHTS; calls by dose curve; tested in HEK293T cells; note: read-out not given here; potency is the fitted concentration of half-maximal effect; % is set by controls: 0 for no effect and ±100 for the full control effect; nearly all actives have a fitted effect of over 45% in size
# CHX counter-1: affects cycloheximide protein synthesis inhibition readout, counter-screen; cell reporter, cycloheximide protein synthesis inhibition counterscreen; max response, %; 300,000 tested, 12% active; in the data active = max response mostly above about 13%, no sharp cut-off; inactive = mostly below about 14%; note: read at 38.3 µM for the half of the compounds with a filed dose; 0% is about no effect
# Shiga inhibitor: blocks Shiga toxin action in Vero cells; inhibition, % at 38.7 µM; Vero cells, Shiga toxin protein synthesis inhibition reporter; 290,000 tested, 9.2% active; in the data active = inhibition mostly above about 28%, no sharp cut-off; inactive = mostly below about 43%; note: 0% is about no effect
# HCV inh: HCV inhibition; Huh7.5.1 HCVcc-Cre infection, luciferase reporter, 44 h; Potency, µM (series often up to 41.8 µM), inactives show top-dose activity change, negative = inhibition, most hits filed as inhibitors; 340,000 tested, 3.4% active; active = well fitted inhibition curve with a large enough effect; inconclusive = small, poorly fitted or top-dose-only effect, or another doubt; inactive = no such curve, though single readings can be large or run the other way; note: potency is the fitted concentration of half-maximal effect; % is set by controls: 0 for no effect and ±100 for the full control effect
#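 Whole-lifecycle infectious HCVcc-Cre system; cells 1,000/well, compound then virus (~0.5 moi) added 4 h after plating, 44 h culture. Luciferase read 15 sec following 15 min substrate incubation, room temp.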
# Lassa entry inh: blocks Lassa virus binding to or entry into cells; Lassa virus pseudotype entry inhibition, cell reporter; Potency, µM (top dose mostly 37.9 µM), for the others: top-dose activity change, negative = inhibition, hits mostly inhibitors; 300,000 tested, 1.2% active; AID 540256; calls by dose curve; tested in HEK293 cells; note: potency is the fitted concentration of half-maximal effect; % is set by controls: 0 for no effect and ±100 for the full control effect; nearly all actives have a fitted effect of over 50% in size
# CHX counter-2: protein synthesis counter-screen activity for Shiga toxin hits; shares compounds with Shiga inhibitor; Cycloheximide counterscreen, protein synthesis reporter, Shiga toxin assay; Potency, µM (highest dose often 38.3 µM), for the others: top-dose activity (activation), most hits filed as activators; 510 tested, 3% active; calls by dose curve; note: potency is the fitted concentration of half-maximal effect; 0% is about no effect
# Starred values were filed as active, the others as inactive; ? = inconclusive; . = no result given; + = active, no number; [ ] = another dose, or the depositor's remark.
SMILES,MARV entry inh,FMDV antiviral,CHX counter-1,Shiga inhibitor,HCV inh,Lassa entry inh,CHX counter-2
O=C(COC(=O)c1cncc(Br)c1)Nc1nc(-c2ccc(F)cc2)cs1,16%[46.1 µM],14%,8,27*,-28%,-2%,?
Cc1nn(Cc2c(Cl)cccc2Cl)c(C)c1NC(=O)CCCn1nc([N+](=O)[O-])c(Cl)c1C,-37%,-19%,-4,-15,-28%,-14%,.
COc1ccc(C2=CC(c3ccc(C)cc3)n3nnnc3N2)cc1 (configuration not stated),22%,-20%,-2,69*,1%,-15%,4%
FC(F)(F)c1cnc(N/N=C/c2ccncc2)c(Cl)c1,10%[46.1 µM],19%,8,7,15%,17%[46.1 µM],.
Cc1[nH]c(=O)nc(SCc2ccc(Cl)c(Cl)c2)c1C#N,0%[46.1 µM],-9%,-2,-18,15%,14%,.
CN1CCN(CC(O)COc2ccccc2)CC1 (configuration not stated),.,3%,-1,7,15%,.,.
Cc1[nH]nc(SCC(=O)N2CCCC2)c1[N+](=O)[O-],.,20%,0,21,1%,.,.
CCc1ccc2occ(CC(=O)Nc3c(C(=O)Nc4ccc(Cl)cc4)oc4ccccc34)c2c1,-4%[46.1 µM],10%,.,.,.,6%[46.1 µM],.
Cc1cc(O)cc(O)c1C(=O)Cc1cscn1,7%[46.1 µM],-2%,16,-19,14%,-7%,.
Cc1ccc(S(=O)(=O)N2CCC(C(=O)N[C@@H](Cc3ccccc3)C(=O)O)CC2)cc1,?,9%,5,34*,16%,6%,0%
COc1ccc(Nc2nccc(-c3ccc([N+](=O)[O-])cc3)n2)cc1,?,-3%,0,3,?,-28%[46.1 µM],.
Cc1cc(C)c(C(=O)CN2C(=O)NC3(CCC(C)CC3)C2=O)cc1C (configuration not stated),?,-3%,2,5,-11%,1%,.
Cc1nc(Nc2ccc(S(N)(=O)=O)cc2)sc1C(=O)Nc1ccccc1,-29%[46.1 µM],?,-2,-9,?,?,.
CN(C)C(=O)Nc1cnc2ccccc2c1,3%,0%,-2,9,12%,-12%,.
O=C(c1ccco1)N1CCN(C(=O)c2cc(-c3ccccn3)nc3ccc(Cl)cc23)CC1,-10%,-4%,5,32*,-19%,?,-1%
O=C(CC1CC2CCC1C2)NCCc1ccc(Cl)cc1 (configuration not stated),1%[46.1 µM],15%,16,49*,-6%,28%,2%
CC1(C)Cc2c(sc3c2C(=O)N(c2ccccc2)C2=NCCN23)CS1,14%,-23%,-1,-26,23%,6%,.
FC(F)(F)c1ccccc1NC(=S)Nc1cccc(Cl)c1,22%[46.1 µM],-12%,-6,-3,24%,6%,.
CC(C)(C)N(Cc1ccccc1)C(=O)COC(=O)c1ccc2ccccc2n1,3%[46.1 µM],-7%,.,.,0%,10%[46.1 µM],.
O=C(Cn1nc(C(F)F)cc1C(F)F)N/N=C/c1ccc2c(c1)OCO2,-17%,0%,-4,-10,20%,-11%,.
CCOC(=O)C1=C(C)NC(=O)NC1c1ccc(OCC(=O)Nc2ccccc2)c(OC)c1 (configuration not stated),-3%,-29%,7,39*,?,.,0%
COc1ccc(CNC(=O)C(OC(=O)c2ccco2)c2ccccc2F)cc1 (configuration not stated),-11%[46.1 µM],12%,-1,40*,16%,11%[46.1 µM],5%
CCOC(=O)c1cnc2c(-c3cccc(Br)c3)cnn2c1C,?,31%,6,+,10%,?,2.8µM*
OC1C[N+]2(CCCCC2)C1,0%,11%,-2,30*,20%,13%,-2%
Cc1sc(NC(=O)COc2cccc(-n3cnnn3)c2)c(C#N)c1C,?,3%,2,75*,-23%,-8%,0%
SMILES,MARV entry inh,FMDV antiviral,CHX counter-1,Shiga inhibitor,HCV inh,Lassa entry inh,CHX counter-2
CCN1C(=O)CC(C(C)C)N(C2CCCC2)c2nc(Nc3ccc(C(=O)NC4CCN(C)CC4)cc3OC)ncc21 (configuration not stated),.,?,.,.,17%[8.37 µM],.,.
Cc1ccc(NC(=O)c2ccc(F)cc2)nc1,.,54%,2,-2,4%,.,.
O=c1cc(-c2cccc(F)c2)[nH]c2ccc(Cl)cc12,.,.,9,+,.,.,-2%
CCCCN(C(=O)COC(=O)c1nc2nccc(C)n2n1)C1CCS(=O)(=O)C1 (configuration not stated),.,-6%,.,.,14%,.,.
CCOC(=O)CCc1nn(C)c(=O)c2ccccc12,-6%,-27%,-3,-16,-4%,0%,.
CN(C(=O)c1ccc2c(=O)n3c(nc2c1)CCCCC3)c1ccccc1,-18%,5%,13,+,13%,-20%,4%
O=C(/C=C\c1ccco1)Nc1nc(-c2ccc3ccccc3c2)cs1,?,?,21,58*,?,-4%,3%
COc1cccc(-c2csc(N3CCN(C(=O)Nc4ccc(F)cc4)CC3)n2)c1,?,?,5,34*,7.9µM*,4%,0%
CN1c2ccsc2C(O)=C(C(=O)Nc2ccccc2)S1(=O)=O,6%,1%,11,-1,4%,18%,.
NNc1nc2ccccc2nc1C(F)(F)F,3%[46.1 µM],13%,-2,-6,-9%,5%,.
CCNc1c(NC(=O)c2cccs2)c(=O)oc2ccccc12,1%[46.1 µM],0%,2,30*,3%,6%,1%
Cc1ccc(C(CC(=O)NCc2ccco2)c2ccc(OC(C)C)cc2)cc1 (configuration not stated),-17%,-17%,15,42*,-8%,-22%,5%
COc1ccc(NC(=O)CC(C(=O)O)N2CCCCC2)cc1 (configuration not stated),6%,-1%,-3,-16,6%,.,.
Cc1c(C(=O)N2CCc3ccccc32)cnn1C,?,39%,6,49*,29%,?,5%
O=C(/C=C/c1ccc(Cl)cc1)N1CCN(Cc2ccccc2)CC1,?,-1%,9,25*,-15%,0%,3%
CN(C)c1ccc(C(C(=O)NCC2CCCO2)N(Cc2ccccc2)C(=O)c2snc(C(N)=O)c2N)cc1 (configuration not stated),?,3%,1,3,-6%,?,.
CC(=O)c1sc(-c2ccccn2)nc1C,.,.,14,32*,.,.,3%
Cc1ccc2c(c1)N1C(=O)c3ccccc3C1C1=C(CC(C)(C)CC1=O)N2 (configuration not stated),20%,-9%,-1,-6,9%,11%,.
Cc1c(C(=O)Nc2nc3ccccc3[nH]2)oc2ccc(Br)cc12,0%,38%,12,14*,-13%,-2%,10µM*
Cc1ccc(SCC(=O)OCC(=O)NCCNC(=O)COC(=O)CSc2ccc(C)c(C)c2)cc1C,?,-6%,.,.,13%,22%,.
